This note sets out measurements from PubChem BioAssay.

Calls of active or inactive are those of the source. Unless noted, the rule behind the calls is not given here.

Experiment [1] is described as follows: HepG2 liver cancer cell viability effects, profiling panel, resazurin fluorescence, 24 h, PK04 Diversity Set (AID 1172). Note: test concentration not given here. The note with it: higher = more signal. In general terms: Alamar Blue is a resazurin reagent that responds to reducing activity.
A short description of experiment [2]: basal S. cerevisiae growth modulation, no modifier, primary screen, OD600, strain BY4716, 24 h, basal condition (AID 1173). To be noted: OD600, 24 h, higher = more signal, called active from +8 up or from −8 down.
Experiment [3] can be described thus: MM1S myeloma cell viability, profiling panel, resazurin fluorescence, basal, 24 h, PK04 Diversity Set (AID 1174).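 Note: MM1S multiple myeloma cell line; test concentration not given here.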 To be noted: higher = more signal, called active from +8 up or from −8 down.
Experiment [4] concerns the target Dihydroorotate dehydrogenase (quinone), mitochondrial (Plasmodium falciparum (isolate 3D7)) (UniProt Q08210). In words: PfDHODH enzyme inhibitors, primary screen, biochemical, C-terminal His tag, absorbance 600 nm (AID 1175).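 Note: recombinant parasite enzyme with a five histidine tag at its C terminus; test concentration not given here.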 To be noted: DCIP absorbance 600 nm, higher = more signal, called active from +8 up or from −8 down.
Experiment [5] can be described thus: P. aeruginosa biofilm formation inhibitors, primary screen, strain PAO1, LB-PBS medium, absorbance 600 nm (AID 1176). Note: test concentration not given here. The note with it: P. aeruginosa PAO1 growth/biofilm, A600, 12 h; higher = more signal.
Experiment [6] can be described thus: S. cerevisiae RM11-1a growth modifiers, primary screen, strain RM11-1a, OD600, basal, 24 h (AID 1177).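 Note: cultures grown under basal conditions with no added stressor; test concentration not given here.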 The note with it: OD600, 24 h, higher = more signal, called active from +8 up or from −8 down.
A short description of experiment [7]: E. coli acrAB mutant growth effects, primary screen, E. coli filamentation inducers, strain DRC39, OD650, 24 h (AID 1178).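 Note: growth measured as culture turbidity by optical density at 650 nm; test concentration not given here.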 The note with it: higher = more signal, called active from +8 up or from −8 down.
The nature of experiment [8]: E. coli acrAB mutant growth effects, primary screen, E. coli filamentation inducers, strain DRC39, OD650, 48 h (AID 1179).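 Note: screen aims at cell division blockers that make cells filament.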 The note with it: E. coli DRC39 delta-acrAB growth, higher = more signal, called active from +8 up or from −8 down.
Experiment [9] is described as follows: RPMI8226 myeloma cell viability, profiling panel, resazurin fluorescence, basal, 24 h, PK04 Diversity Set (AID 1180).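 Note: RPMI8826 multiple myeloma cell line at 5000 cells per well; test concentration not given here.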 To be noted: higher = more signal.
The target in experiment [10] is E3 ubiquitin-protein ligase XIAP (Homo sapiens) (UniProt P98170). Description: XIAP binders, primary screen, biophysical, small-molecule microarray, fluorescence 635 nm (AID 1181).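 Note: score merges 667 nm emission and signal to noise over triplicate slides.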 To be noted: small-molecule microarray binding, higher = more signal.
Chain of E3 ubiquitin-protein ligase XIAP (Homo sapiens) (P98170 whole entry, looked up): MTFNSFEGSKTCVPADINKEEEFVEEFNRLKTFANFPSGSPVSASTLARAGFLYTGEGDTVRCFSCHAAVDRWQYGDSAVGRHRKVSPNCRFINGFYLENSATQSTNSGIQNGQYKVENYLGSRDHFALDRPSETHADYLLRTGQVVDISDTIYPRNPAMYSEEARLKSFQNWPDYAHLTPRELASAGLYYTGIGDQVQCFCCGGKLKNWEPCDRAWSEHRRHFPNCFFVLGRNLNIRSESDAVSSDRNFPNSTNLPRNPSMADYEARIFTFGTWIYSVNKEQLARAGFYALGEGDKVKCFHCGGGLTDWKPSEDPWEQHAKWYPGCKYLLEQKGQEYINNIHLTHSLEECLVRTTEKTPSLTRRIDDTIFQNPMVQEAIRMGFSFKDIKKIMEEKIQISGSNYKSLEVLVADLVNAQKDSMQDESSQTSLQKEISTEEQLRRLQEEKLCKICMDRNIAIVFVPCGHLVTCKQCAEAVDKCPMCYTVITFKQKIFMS

Chain of Dihydroorotate dehydrogenase (quinone), mitochondrial (Plasmodium falciparum (isolate 3D7)) (Q08210 whole entry, looked up): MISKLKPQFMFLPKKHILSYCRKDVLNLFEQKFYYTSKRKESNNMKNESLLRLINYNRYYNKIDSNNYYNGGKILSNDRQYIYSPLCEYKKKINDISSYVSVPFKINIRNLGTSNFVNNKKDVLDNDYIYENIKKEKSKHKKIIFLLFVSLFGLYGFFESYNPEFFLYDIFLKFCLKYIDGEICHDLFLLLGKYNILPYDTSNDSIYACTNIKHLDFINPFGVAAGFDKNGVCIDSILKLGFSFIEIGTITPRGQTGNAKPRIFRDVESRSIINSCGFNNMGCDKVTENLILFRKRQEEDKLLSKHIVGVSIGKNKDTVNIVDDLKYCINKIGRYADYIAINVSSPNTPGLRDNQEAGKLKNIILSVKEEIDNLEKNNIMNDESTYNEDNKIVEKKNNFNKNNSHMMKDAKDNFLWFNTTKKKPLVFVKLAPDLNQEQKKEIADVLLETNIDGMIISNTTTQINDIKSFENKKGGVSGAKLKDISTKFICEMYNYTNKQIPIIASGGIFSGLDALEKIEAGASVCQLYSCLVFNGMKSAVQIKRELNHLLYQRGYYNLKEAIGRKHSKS

On to `CC(C)CON=C1C[C@@H](O)[C@@H](O)[C@@H]2[C@@H]3C(=O)N([C@@H](C)c4ccccc4)C(=O)[C@@H]3CC[C@H]12`, for which the z-score is 0.0096 in [1]; -1.45 (inactive) in experiment [2]; -0.0393 (inactive) in [3]; 0.07 (inactive) in experiment [5]; 0.351 (inactive) in experiment [6]; 0.595 (inactive) in [7]. Besides, the results for the z-score in experiment [8] and in experiment [9] were 0.675 (inactive) and 0.333, respectively. Also, the composite z-score in [4] is -0.0804 (inactive); in experiment [10], -0.166.

On to `COc1ccc(O[C@H]2C=C[C@@H](c3ccccc3)O[C@@H]2COC(=O)CCC(C)=NOCC[C@@H]2C=C[C@H](OC(C)=O)[C@@H](COC(C)=O)O2)cc1`, for which the z-score is 0.453 in experiment [1]; 1.51 (inactive) in experiment [2]; 0.595 (inactive) in experiment [3]; -0.455 (inactive) in [5]; 0.893 (inactive) in experiment [6]; 0.265 (inactive) in [7]. The z-score in experiment [8] was -0.0862 (inactive); in experiment [9], 0.485. Besides, the results for the composite z-score in [4] and in [10] were -0.64 (inactive) and 0.388, respectively.

As for `C=CC[C@@H]1C=C[C@H](ON=C(C)CCN2CCc3nc(CC)c(CC)cc3C2)[C@@H](CO)O1`, the z-score in experiment [1] was -0.127; in [2], -0.392 (inactive); in experiment [3], -0.439 (inactive); in experiment [5], -0.0417 (inactive); in experiment [6] it was 0.189 (inactive); in experiment [7], 0.0116 (inactive). In addition, the results for the z-score in experiment [8] and in experiment [9] were 0.138 (inactive) and -0.639, respectively. Also, the composite z-score was -1.29 (inactive) in experiment [4] and 0.0178 in experiment [10].

For the compound `O=C1CCCC=C1C(O)CCOCc1ccccc1` (stereo not given), the z-score was 0.123 in experiment [1]; -1.76 (inactive) in experiment [2]; -0.43 (inactive) in experiment [3]; 0.602 (inactive) in [5]; -0.735 (inactive) in [6]; -0.88 (inactive) in experiment [7]. Besides, the figures for the z-score in experiment [8] and in [9] were -1.74 (inactive) and 0.104, respectively. Moreover, the composite z-score in experiment [4] is -0.0462 (inactive); in experiment [10], -0.0525.

For `CCOC(=O)C1=CC[C@H]2C(=O)N(CC)C(=O)[C@@H]12`, the z-score in [1] is 0.507; in [2], 1.31 (inactive); in [3], 0.293 (inactive); in experiment [5], 0.0236 (inactive); in experiment [6], 1.38 (inactive); in [7], -0.0583 (inactive). For the same compound, the z-score is -0.196 (inactive) in experiment [8] and 0.667 in [9]. Further, the composite z-score is 0.467 (inactive) in [4] and -0.311 in experiment [10].

Take `COC(=O)[C@H]1COC(c2ccc(OCCCO)cc2)=N1`: the z-score was -0.652 in [1]; -0.928 (inactive) in experiment [2]; 0.107 (inactive) in [3]; 0.149 (inactive) in experiment [5]; -0.286 (inactive) in experiment [6]; 0.057 (inactive) in [7]. In addition, the z-score in [8] is -0.645 (inactive); in experiment [9] it was 0.492. The composite z-score was 0.335 (inactive) in experiment [4] and -0.103 in [10].

As for `CCOC(=O)CCN1C(=O)[C@H]2[C@H]3[C@H](O)[C@H](O)CC(=NOC[C@@H](O)COCc4ccco4)[C@H]3CC[C@H]2C1=O`, the z-score is -0.749 in [1]; -11.7 (active) in experiment [2]; -0.0452 (inactive) in experiment [3]; 0.0122 (inactive) in [5]; -0.788 (inactive) in [6]; 0.558 (inactive) in experiment [7]. The z-score was -0.899 (inactive) in experiment [8] and -0.424 in experiment [9]. Also, the composite z-score was -2.45 (inactive) in experiment [4] and 0.123 in [10].

On to `CC(C)NC(=O)[C@@]1(c2ccc([N+](=O)[O-])cc2)CC(=O)N(CC23CC4CC(CC(C4)C2)C3)[C@@H]1c1ccc(CO)cc1I`, for which the z-score in [1] is -3.37; in [2], -0.722 (inactive); in experiment [3] it was -4.2 (inactive); in experiment [5] it was 0.761 (inactive); in experiment [6] it was 0.835 (inactive); in experiment [7], -0.398 (inactive). Also, the z-score in [8] is -0.226 (inactive); in experiment [9] it was -4.86. Moreover, the composite z-score is -0.304 (inactive) in experiment [4] and 0.0178 in experiment [10].

On to `O=C1[C@H]2[C@H]3[C@H](O)[C@H](O)CC(=NOC[C@@H](O)COCc4ccco4)[C@@H]3CC[C@H]2C(=O)N1c1ccc(F)cc1F`, for which the z-score in experiment [1] was 0.883; in experiment [2], -0.374 (inactive); in [3] it was 0.995 (inactive); in experiment [5], -1.45 (inactive); in experiment [6] it was -0.247 (inactive); in experiment [7], 0.0718 (inactive). For the same compound, the values for the z-score in [8] and in experiment [9] were 0.264 (inactive) and 1.15, respectively. Also, the figures for the composite z-score in experiment [4] and in experiment [10] were -0.564 (inactive) and -0.37, respectively.

On to `COc1ccc(O[C@H]2C=C[C@@H](c3ccccc3)O[C@@H]2COC(=O)CCC(C)=NO[C@H](C)c2cn([C@@H]3COC[C@H]3O)nn2)cc1`, for which the z-score in [1] is 0.896; in experiment [2], -0.419 (inactive); in [3], -0.191 (inactive); in experiment [5] it was -0.467 (inactive); in [6], -0.572 (inactive); in experiment [7], -1.09 (inactive). Besides, the z-score in experiment [8] is -0.033 (inactive); in experiment [9], 0.18. Further, the composite z-score in experiment [4] is -4.78 (inactive); in experiment [10], -0.138.

As to `CCN1C(=O)[C@H]2[C@H]3[C@H](O)[C@H](O)CC(=NOCC=C(C)CCC=C(C)C)[C@H]3CC[C@H]2C1=O`, the z-score is -0.337 in experiment [1]; -0.327 (inactive) in experiment [2]; -0.944 (inactive) in experiment [3]; 0.164 (inactive) in experiment [5]; -0.414 (inactive) in experiment [6]; 0.445 (inactive) in experiment [7]. In addition, the z-score in experiment [8] was 0.314 (inactive); in experiment [9], -1.23. Further, the figures for the composite z-score in experiment [4] and in experiment [10] were -0.962 (inactive) and -0.0988, respectively.

Take `C[C@@H](c1ccccc1)N1C(=O)[C@H]2[C@H]3[C@H](O)[C@H](O)CC(=NOC[C@@H](O)COCc4ccco4)[C@@H]3CC[C@H]2C1=O`: the z-score in experiment [1] is -0.52; in experiment [2], 0.984 (inactive); in [3], -0.422 (inactive); in experiment [5], 0.176 (inactive); in [6], 0.819 (inactive); in experiment [7], -0.892 (inactive). Besides, the z-score in [8] was -0.41 (inactive); in [9], 0.2. In addition, the composite z-score in experiment [4] was 0.407 (inactive); in experiment [10], -0.131.
